Assay outcomes (PubChem)
Shown is part of a subset that was picked to be rich in hits.
Pf apPOL block – Pf-apPOL inhibitors, biochemical, fluorescence. inhibition, % at 10 µM. Recombinant Pf-apPOL, molecular beacon fluorescence, 1.5 h. hit rate 0.25% among 210,000. Plasmodium falciparum apicoplast DNA polymerase (apPOL). AID 1794808, 2022
mHTT CaM bind – mutant huntingtin-calmodulin interaction inhibitors – biochemical, AlphaScreen, primary screen; hit rate 3.6% among 190,000; AlphaScreen His-mHTT/GST-CaM binding, luminescence; P42858; inhibition, % at 15 µM; AID 1671202, 2021
Hits are given with their value; n = inactive; x = no result shown; ! = a repeat was not active. Cut-off read from the data, not from the text of the source: active = inhibition above about 50%; inactive = the rest.

SMILES	Pf apPOL block	mHTT CaM bind
CC(C)C(=O)N(C)CC(=O)N1N=C(c2ccccc2F)CC1c1ccc(F)cc1 (centres undefined)	n	n
COc1cc(/C=C/c2nc3ccccc3c(=O)n2CCO)ccc1O	n	n
Cc1ccc(C(=O)Nc2c(C)nc3sccn3c2=O)cc1	n	n
CC1(C)C2CCC1(C)C(OCCN(CCNC(=O)Nc1ccccc1)C(=O)Nc1ccccc1)C2 (centres undefined)	n	n
CCCN1C(=O)Cc2ccccc2C1C(=O)NCc1ccc(OC(C)C)cc1 (centres undefined)	n	n
Cc1ccc(OCCN2CCCC2)c(C)c1	n	n
COc1cccc(/C=C2\CS/C(=C\c3cccc(OC)c3OC)C2=O)c1OC	n	53.0
COc1ccc(N=C2NC(=O)S/C2=C\c2ccc(N(C)C)cc2)cc1	n	n
O=C(O)c1ccc2c(c1)C1C=CCC1C(c1ccc(Cl)cc1Cl)N2 (centres undefined)	n	67
CC(=O)c1ccc(S(=O)(=O)N2CCCC(C)(C(=O)NCc3ccc(F)cc3)C2)cc1 (centres undefined)	n	n
COc1ccc(CN([C@H](C)C=O)S(=O)(=O)N(Cc2ccccc2)[C@H](C=O)C(C)C)cc1	n	97
O=c1[nH]c2ccc(Cl)cc2c(-c2ccccc2)c1C1=NOC(c2ccc(F)cc2)C1 (centres undefined)	n	100
O=c1c2c3c(sc2nc2c4ccccc4c(NCC4CCCO4)nn12)CCCC3 (centres undefined)	n	65.1
Cc1cccc(C)c1NC1=NC(=S)N(c2cccc(O)c2)C12CCC(C(C)(C)C)CC2 (centres undefined)	n	56
COc1cc(C(F)(F)F)c2ccc3c(C)c(C)n(C)c3c2n1	n	n
COc1cc(-c2nc3ccccn3c2N=Cc2ccccc2)ccc1O	n	n
Cc1ccc(NC(=O)CSc2nnc(-c3ccco3)c(-c3ccco3)n2)cc1C	n	93
Cc1ccc(Cn2c(=O)n(CCC(=O)NCc3ccccc3)c(=O)c3sccc32)cc1	n	n
CN(C)c1ccc(Nc2c([N+](=O)[O-])cc([N+](=O)[O-])c3cccnc23)cc1	n	87.0
O=C(NCc1ccccc1)C1CCCN(c2nnc3ccc(Cl)cn23)C1 (centres undefined)	n	n
O=C(c1ccc(Cl)cc1)N1CCN(C(C(=O)N2CCCCC2)C2CCCC2)CC1 (centres undefined)	n	n
CC1=NN(C(=O)c2cc(Cl)ccc2O)C(O)(C(F)F)C1 (centres undefined)	n	n
Cn1nccc1C(=O)N1CCC(CCOc2ccccc2)CC1	n	n
CCCCOc1ccc(Nc2cc(C)nc3ccc(OC)cc23)cc1	n	61
Oc1ccc(COCc2ccccc2)c2cccnc12	n	99.0
SMILES	Pf apPOL block	mHTT CaM bind
CCOC(=O)c1cnn(C)c1N	n	x
COc1cc(C2Nc3c(F)cccc3C3C=CCC32)cc(Br)c1OC (centres undefined)	n	n
COC(=O)c1ccc(Oc2c(C)oc3cc(OC(=O)c4ccc5c(c4)OCO5)ccc3c2=O)cc1	n	n
Cc1ccc(N(CC(O)CN2C(=O)NC(C)(C)C2=O)S(=O)(=O)c2ccc([N+](=O)[O-])cc2)cc1 (centres undefined)	n	61.0
CCN(CC)C(=O)CC[C@H]1CC[C@]2(CCCN(C(=O)c3ccno3)C2)O1	n	n
Cc1ccc(NS(=O)(=O)c2cc3c(s2)CCN(C(=O)C2CC2)C3)cc1	n	n
O=C(Nc1c(Cl)cccc1Cl)C1(c2ccccc2)CCOCC1	86	n
COc1ccc(-c2ccccc2)cc1NCc1ccc(OC)c(OC)c1	n	73.0
O=C(c1cn2ccccc2n1)N1CCN(c2ccccc2)CC1	n	n
Cc1[nH]c2ccccc2c1C(C[N+](=O)[O-])c1ccco1 (centres undefined)	n	n
CC(=O)Nc1cccc(N2CC(C(=O)Nc3ccc(C(C)C)cc3)CC2=O)c1 (centres undefined)	n	n
COCCN=C1Nc2ccccc2NC12CCCN(C(=O)c1ccc(C)c(F)c1)C2 (centres undefined)	n	n
COc1ccc(-c2nccc(C3CCCN(C(=O)Cc4ccc(F)cc4)C3)n2)cc1 (centres undefined)	n	n
CCOc1cc(/C=C2/C(=O)ON=C2C)ccc1OCc1cccc(F)c1	n	93
CSc1ccccc1NC(=O)C(c1ccccc1)c1ccccc1	n	n
Cc1cccc(NC(c2ccccc2)c2ccc3ccc(C)nc3c2O)n1 (centres undefined)	n	77
CCCN1CCC(=O)N([C@H](CSc2ccccc2)c2ccccc2)CC1	n	n
Oc1oc(-c2ccccc2Br)nc1C=Nc1cccc(Cl)c1	n	n
Cc1ccc2c(c1)C1CC(C)(O2)N(c2ccccc2C(F)(F)F)C(=O)N1 (centres undefined)	n	n
COc1cc2c(cc1OC)C(COc1ccccc1OC)N(C(C)=O)CC2 (centres undefined)	n	n
COc1ccc(-c2c(C)oc3cc(O)ccc3c2=O)cc1OC	n	n
O=C(Nc1cccnc1)C1C(c2ccccc2)C1(Cl)Cl (centres undefined)	n	n
CC(C)CC(=O)N1CCCN(c2ccc(NC(=O)c3ccc(F)cc3F)cn2)CC1	n	n
CC(=O)Cc1nsc(NC(=O)c2cc(-c3cc(Cl)ccc3Cl)oc2C)n1	n	n
CC1CCCN(c2cc(C(=O)NC3CCCCC3)c3ccccc3n2)C1 (centres undefined)	n	n
SMILES	Pf apPOL block	mHTT CaM bind
Cc1cccc(-c2cc3n(n2)CCCN(C(=O)Cc2ccccc2F)C3)c1	n	73
COc1ccc(C(CCN2CCOCC2)c2c(OC)cc(OC)c3c(-c4ccccc4)cc(=O)oc23)cc1 (centres undefined)	n	65.9
CN(C)c1ccc(/C=C/c2cc[n+](C)c3ccccc23)cc1	n	80
Cc1nn2c(NCc3ccccn3)c3c(nc2c1-c1ccccc1)CCCC3	n	63
CCc1cccc(NC(=O)Cn2cnc3c(-c4ccc(F)cc4)csc3c2=O)c1	n	n
O=C1OC(/C=C/c2cccc(Cl)c2Cl)=NC/1=C\c1ccc2c(c1)OCO2	n	n
CC1CCC2(CC1)N=C(c1ccccc1)C(=O)N2CC(=O)Nc1ccc(F)cc1 (centres undefined)	n	58
Cc1ccc(CCNS(=O)(=O)c2ccc3[nH]c4c(c3c2)CCCC4)cc1	n	85
N#CC1=C(N)OC(C2CC2)=C(n2cnc([N+](=O)[O-])n2)C1c1ccccc1 (centres undefined)	n	n
O=C(Nc1ccc(Cl)cc1)c1cc(S(=O)(=O)NC2CCCC2)ccc1F	n	n
CCNc1cc(N2CCC(CCC(=O)Nc3cc(C)ccc3OC)CC2)ncn1	n	55
Nc1c(Br)c(Br)c(N)c2c1C(=O)c1ccccc1C2=O	n	n
COc1cccc(NC(=O)N2CCc3cn(C)c4cccc(c34)C2)c1	n	n
CCc1ccccc1NC(=O)N1CC2CCCN2c2ccccc21 (centres undefined)	n	78.7
Cc1ccc(C(O)C#CC(O)(c2ccccc2)c2ccccc2)o1 (centres undefined)	n	58
COc1ccc2c(=O)c(Oc3ccccc3Br)c(C(F)(F)F)oc2c1	n	n
CCn1cc2c(c1-c1ccc(OC)cc1)c(=O)n(C)c(=O)n2C	54.1	n
O=C1OC(c2ccc(Cl)cc2)=C/C1=C\c1ccc(Br)o1	n	n
CC(C)CCNC(=O)N1CC2CCCN2c2ccccc21 (centres undefined)	n	56
O=C(Nc1ccccc1)C1CC(=O)N(CCc2c[nH]c3ccc(Cl)cc23)C1 (centres undefined)	n	n
Cc1ccc(NC(=O)C2CCCN(c3cc(=O)n(C)c(=O)n3C)C2)nc1 (centres undefined)	n	n
Cc1cc(OC(=O)c2ccc3c(c2)OCO3)cc2c1C(=O)C(=Cc1ccncc1)O2	n	n
